In the supplement of paper PMC10849652:
The full data set covers some 7,900 targets. This sample favours those with a hit. About 0.6% of all pairs of compound and target were hits. Unmarked numbers belong to inactive results.

Legend:
Assay in all cases: log2 fold change, soluble protein after heating vs DMSO (PISA); higher = thermal stabilisation; K562 cells, 10 uM, 30 min; active = over 0.2 and 3.5 SD of the protein, either way, in both replicates (recomputed)
saracatinib = compound: CN1CCN(CCOc2cc(OC3CCOCC3)c3c(Nc4c(Cl)ccc5c4OCO5)ncnc3c2)CC1 [saracatinib]
How it was run: (§1)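 For each measurement, 10 μM compound was applied for 30 min to K562 cells at 2×10^6 cells/mL. Aliquots were heated for 3 min across 48°C-58°C, pooled, and extracted in PBS with 0.5% NP-40 at 4°C; the supernatant after 21,000xg for 90 min was soluble protein. This was quantified by TMTpro 16plex LC-MS/MS with channel sums equalised, and thermal stability was reported relative to control samples from duplicates, on a log2 fold-change scale.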

sotrastaurin = compound: CN1CCN(c2nc(C3=C(c4c[nH]c5ccccc45)C(=O)NC3=O)c3ccccc3n2)CC1 [sotrastaurin]
How it was run: as §1

alvocidib = compound: CN1CC[C@H](c2c(O)cc(O)c3c(=O)cc(-c4ccccc4Cl)oc23)[C@H](O)C1 [alvocidib]
How it was run: as §1

Tubastatin A = compound: CN1CCc2c(c3ccccc3n2Cc2ccc(C(=O)NO)cc2)C1 [Tubastatin A]
How it was run: as §1

[1] = compound: CNC(=O)C1=CC=CC=C1NC2=NC(=NC=C2Cl)NC3=C(C=C(C=C3)N4CCOCC4)OC
How it was run: as §1

defactinib = compound: CNC(=O)c1ccc(Nc2ncc(C(F)(F)F)c(NCc3nccnc3N(C)S(C)(=O)=O)n2)cc1 [defactinib]
How it was run: as §1

rucaparib = compound: CNCc1ccc(-c2[nH]c3cc(F)cc4c3c2CCNC4=O)cc1 [rucaparib]
How it was run: as §1

[2] = compound: CNc1nc(-c2ccc3c(N)n[nH]c3c2)cc(N2C[C@@H](C(=O)NC3CCCCC3)CC[C@H]2C)n1
How it was run: as §1

encorafenib = compound: COC(=O)N[C@@H](C)CNc1nccc(-c2cn(C(C)C)nc2-c2cc(Cl)cc(NS(C)(=O)=O)c2F)n1 [encorafenib]
How it was run: as §1

[3] = compound: COC(=O)[C@H](CCSC)NC(=O)C1=C(C=C(C=C1)NC[C@H](CS)N)C2=CC=CC=C2
How it was run: as §1

SURF1 (UniProt Q15526)
log2 fold change (saracatinib): 0.034
log2 fold change (sotrastaurin): -0.084
log2 fold change (alvocidib): -0.078
log2 fold change (Tubastatin A): -0.03
log2 fold change [1]: 0.026
log2 fold change (defactinib): -0.012
log2 fold change (rucaparib): -0.083
log2 fold change [2]: -0.092
log2 fold change (encorafenib): 0.017
log2 fold change [3]: -0.105

SRP68 (UniProt Q9UHB9)
log2 fold change (saracatinib): -0.033
log2 fold change (sotrastaurin): -0.179
log2 fold change (alvocidib): 0.044
log2 fold change (Tubastatin A): 0.085
log2 fold change [1]: -0.002
log2 fold change (defactinib): -0.019
log2 fold change (rucaparib): 0.152
log2 fold change [2]: 0.049
log2 fold change (encorafenib): 0.14
log2 fold change [3]: -0.073

THYN1 (UniProt Q9P016)
log2 fold change (saracatinib): -0.062
log2 fold change (sotrastaurin): -0.022
log2 fold change (alvocidib): -0.008
log2 fold change (Tubastatin A): -0.006
log2 fold change [1]: 0.079
log2 fold change (defactinib): -0.002
log2 fold change (rucaparib): 0.029
log2 fold change [2]: 0.072
log2 fold change (encorafenib): 0
log2 fold change [3]: -0.029

TFRC (UniProt P02786)
log2 fold change (saracatinib): 0.008
log2 fold change (sotrastaurin): 0.005
log2 fold change (alvocidib): 0.01
log2 fold change (Tubastatin A): -0.028
log2 fold change [1]: 0.029
log2 fold change (defactinib): -0.03
log2 fold change (rucaparib): -0.003
log2 fold change [2]: -0.056
log2 fold change (encorafenib): 0.019
log2 fold change [3]: -0.004

SLC35B4 (UniProt Q969S0)
Chain of UniProt Q969S0 (Q969S0 whole entry, looked up): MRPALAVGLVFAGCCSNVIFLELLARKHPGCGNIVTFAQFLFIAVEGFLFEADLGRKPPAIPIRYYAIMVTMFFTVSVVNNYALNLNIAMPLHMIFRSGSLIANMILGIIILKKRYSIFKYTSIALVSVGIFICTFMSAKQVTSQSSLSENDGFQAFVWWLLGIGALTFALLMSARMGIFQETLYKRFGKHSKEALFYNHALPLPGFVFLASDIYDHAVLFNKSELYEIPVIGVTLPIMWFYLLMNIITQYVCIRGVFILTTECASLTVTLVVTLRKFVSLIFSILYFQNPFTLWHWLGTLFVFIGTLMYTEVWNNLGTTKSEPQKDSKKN
log2 fold change (sotrastaurin): 0.012
log2 fold change (Tubastatin A): 0.014
log2 fold change [1]: 0.046
log2 fold change (defactinib): 0.086
log2 fold change (rucaparib): 0.036
log2 fold change (encorafenib): -0.015
log2 fold change [3]: -0.146

TBP (UniProt P20226)
Chain of UniProt P20226 (P20226 whole entry, looked up): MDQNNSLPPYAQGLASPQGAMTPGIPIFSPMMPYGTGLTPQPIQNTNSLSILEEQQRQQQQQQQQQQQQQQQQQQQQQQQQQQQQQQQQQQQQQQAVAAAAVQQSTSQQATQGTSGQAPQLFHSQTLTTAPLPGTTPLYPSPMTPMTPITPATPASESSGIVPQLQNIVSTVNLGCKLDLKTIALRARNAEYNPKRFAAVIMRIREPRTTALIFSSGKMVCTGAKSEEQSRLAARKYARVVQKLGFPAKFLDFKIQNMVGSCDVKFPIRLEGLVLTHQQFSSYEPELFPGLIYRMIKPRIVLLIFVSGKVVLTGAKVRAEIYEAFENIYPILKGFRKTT
log2 fold change (saracatinib): 0.316
log2 fold change (alvocidib): 0.119
log2 fold change (Tubastatin A): -0.014
log2 fold change (defactinib): -0.003
log2 fold change (rucaparib): 0.088
log2 fold change [2]: -0.158
log2 fold change (encorafenib): 0.019
log2 fold change [3]: -0.071

SREBF1 isoform 4 (UniProt P36956)
log2 fold change (saracatinib): 0.077
log2 fold change [1]: 0.033
log2 fold change (rucaparib): -0.164
log2 fold change [2]: 0.045
log2 fold change (encorafenib): 0.044

SLC46A1 (UniProt Q96NT5)
log2 fold change (alvocidib): 0.193
log2 fold change (Tubastatin A): 0.067
log2 fold change [1]: 0.085
log2 fold change (defactinib): 0.034
log2 fold change (rucaparib): -0.081
log2 fold change (encorafenib): -0.051
log2 fold change [3]: -0.011

STK17B (UniProt O94768)
log2 fold change [1]: -1.03 (active)

SRXN1 (UniProt Q9BYN0)
Chain of UniProt Q9BYN0 (Q9BYN0 whole entry, looked up): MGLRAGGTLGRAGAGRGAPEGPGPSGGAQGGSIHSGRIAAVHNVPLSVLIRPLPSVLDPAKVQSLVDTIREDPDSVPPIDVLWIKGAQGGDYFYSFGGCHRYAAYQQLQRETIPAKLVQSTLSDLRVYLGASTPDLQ
log2 fold change (sotrastaurin): 0.019
log2 fold change (alvocidib): 0.015
log2 fold change (Tubastatin A): 0.209
log2 fold change (defactinib): -0.283
log2 fold change (rucaparib): 0.111
log2 fold change (encorafenib): -0.008
log2 fold change [3]: 0.022

SOX5 (UniProt P35711)
log2 fold change (sotrastaurin): -0.014
log2 fold change (alvocidib): -0.163
log2 fold change (Tubastatin A): 0.263
log2 fold change [1]: -0.053
log2 fold change (defactinib): -0.224
log2 fold change [3]: 0.064

SUPT5H isoform 2 (UniProt O00267)
log2 fold change (defactinib): -0.005
log2 fold change [3]: -0.058

TDP1 (UniProt Q9NUW8)
log2 fold change (alvocidib): -0.028
log2 fold change [1]: -0.041

TCOF1 isoform 6 (UniProt Q13428)
log2 fold change (sotrastaurin): -0.094
log2 fold change (alvocidib): 0.104
log2 fold change (Tubastatin A): -0.103
log2 fold change [1]: -0.149
log2 fold change (defactinib): 0.027
log2 fold change (rucaparib): -0.022
log2 fold change (encorafenib): 0.162
log2 fold change [3]: -0.053

SRC isoform 2 (UniProt P12931)
log2 fold change (sotrastaurin): -0.167
log2 fold change (alvocidib): -0.061
log2 fold change (Tubastatin A): -0.108
log2 fold change [1]: -0.069
log2 fold change (defactinib): -0.077
log2 fold change (rucaparib): -0.343
log2 fold change [2]: 0.007
log2 fold change (encorafenib): 0.082
log2 fold change [3]: 0.188

TAOK2 (UniProt Q9UL54)
log2 fold change (Tubastatin A): -0.003
log2 fold change [1]: 0.244
log2 fold change (rucaparib): -0.012
log2 fold change (encorafenib): -0.028

SNRK (UniProt Q9NRH2)
log2 fold change (saracatinib): -0.092
log2 fold change (sotrastaurin): 0.003
log2 fold change (rucaparib): -0.099
log2 fold change [2]: 0.011
log2 fold change (encorafenib): 0.002

TC2N (UniProt Q8N9U0)
log2 fold change (saracatinib): -0.215
log2 fold change (Tubastatin A): 0.308
log2 fold change (defactinib): -0.341
log2 fold change [2]: -0.064
log2 fold change [3]: -0.096

SSB (UniProt E7ERC4)
log2 fold change (saracatinib): -0.05
log2 fold change (defactinib): -0.205
log2 fold change [2]: 0.018
log2 fold change [3]: -0.092

TCOF1 isoform 3 (UniProt Q13428)
log2 fold change (sotrastaurin): 0.326
log2 fold change (Tubastatin A): 0.054
log2 fold change [1]: -0.007
log2 fold change (rucaparib): -0.065
log2 fold change (encorafenib): -0.084

SNX2 isoform 2 (UniProt O60749)
Chain of UniProt O60749 (O60749 whole entry, looked up): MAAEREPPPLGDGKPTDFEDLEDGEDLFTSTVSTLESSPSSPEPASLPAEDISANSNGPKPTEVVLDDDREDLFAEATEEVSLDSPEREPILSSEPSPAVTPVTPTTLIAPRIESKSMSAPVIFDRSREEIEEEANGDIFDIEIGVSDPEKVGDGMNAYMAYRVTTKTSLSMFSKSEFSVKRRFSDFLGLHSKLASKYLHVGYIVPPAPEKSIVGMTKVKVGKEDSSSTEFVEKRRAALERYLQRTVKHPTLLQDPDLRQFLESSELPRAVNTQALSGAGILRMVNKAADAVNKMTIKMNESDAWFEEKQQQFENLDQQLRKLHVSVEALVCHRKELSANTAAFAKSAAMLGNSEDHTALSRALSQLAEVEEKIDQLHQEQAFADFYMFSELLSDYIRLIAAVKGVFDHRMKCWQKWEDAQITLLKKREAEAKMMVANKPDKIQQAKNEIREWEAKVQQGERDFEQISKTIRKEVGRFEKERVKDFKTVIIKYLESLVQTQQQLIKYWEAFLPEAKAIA
log2 fold change (saracatinib): -0.002
log2 fold change (sotrastaurin): 0.003
log2 fold change (alvocidib): -0.078
log2 fold change (defactinib): -0.155
log2 fold change (rucaparib): 0.024
log2 fold change [2]: 0.176
log2 fold change (encorafenib): -0.141
log2 fold change [3]: 0.097

THAP9 (UniProt Q9H5L6)
log2 fold change (saracatinib): 0.039
log2 fold change (alvocidib): -0.087
log2 fold change [2]: 0.186

SPIN4 (UniProt Q56A73)
log2 fold change [1]: -0.199

SSBP4 (UniProt Q9BWG4)
log2 fold change (saracatinib): 0.409 (active)
log2 fold change (sotrastaurin): 0
log2 fold change (Tubastatin A): 0.038
log2 fold change [1]: -0.184
log2 fold change (rucaparib): 0.022
log2 fold change [2]: 0.031
log2 fold change (encorafenib): -0.18

SLC38A7 (UniProt Q9NVC3)
log2 fold change (sotrastaurin): 0.152
log2 fold change (alvocidib): -0.137
log2 fold change (Tubastatin A): -0.177
log2 fold change [1]: -0.052
log2 fold change (defactinib): -0.126
log2 fold change (rucaparib): 0.004
log2 fold change (encorafenib): 0.016
log2 fold change [3]: -0.261

SLC8B1 (UniProt Q6J4K2)
Chain of UniProt Q6J4K2 (Q6J4K2 whole entry, looked up): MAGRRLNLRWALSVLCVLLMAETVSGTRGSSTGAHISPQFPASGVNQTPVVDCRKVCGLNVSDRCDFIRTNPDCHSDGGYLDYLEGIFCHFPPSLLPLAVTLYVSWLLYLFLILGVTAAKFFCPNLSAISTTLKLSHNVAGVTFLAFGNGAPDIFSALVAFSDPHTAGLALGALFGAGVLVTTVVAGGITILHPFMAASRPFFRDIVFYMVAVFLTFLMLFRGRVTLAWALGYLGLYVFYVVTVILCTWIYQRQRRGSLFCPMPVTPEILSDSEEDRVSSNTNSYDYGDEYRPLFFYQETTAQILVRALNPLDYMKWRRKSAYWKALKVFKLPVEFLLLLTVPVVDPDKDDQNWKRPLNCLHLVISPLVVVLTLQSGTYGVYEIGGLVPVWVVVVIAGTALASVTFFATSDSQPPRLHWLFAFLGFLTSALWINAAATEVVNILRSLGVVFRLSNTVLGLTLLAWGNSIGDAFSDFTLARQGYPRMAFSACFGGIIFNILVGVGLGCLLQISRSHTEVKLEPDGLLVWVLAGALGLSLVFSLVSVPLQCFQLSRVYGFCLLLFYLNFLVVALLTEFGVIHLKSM
log2 fold change (saracatinib): 0.036
log2 fold change (alvocidib): 0.012
log2 fold change [1]: -0.019
log2 fold change (defactinib): 0.029
log2 fold change [2]: -0.176
log2 fold change [3]: -0.028

SRSF9 (UniProt Q13242)
log2 fold change (saracatinib): 0.022
log2 fold change (sotrastaurin): -0.015
log2 fold change (alvocidib): 0.27
log2 fold change [1]: -0.145
log2 fold change (defactinib): 0.276
log2 fold change (rucaparib): 0.376
log2 fold change [2]: 0.097
log2 fold change (encorafenib): 0.149
log2 fold change [3]: -0.024

TBC1D20 isoform 3 (UniProt Q96BZ9)
log2 fold change (sotrastaurin): 0.053
log2 fold change (alvocidib): -0.428
log2 fold change [1]: 0.004
log2 fold change (defactinib): -0.044
log2 fold change (rucaparib): 0.05
log2 fold change (encorafenib): 0.074
log2 fold change [3]: -0.068

SPAG9 isoform 4 (UniProt O60271)
log2 fold change (sotrastaurin): -0.171
log2 fold change (alvocidib): 0.037
log2 fold change (Tubastatin A): -0.103
log2 fold change [1]: 0.081
log2 fold change (defactinib): 0.018
log2 fold change (rucaparib): 0.113
log2 fold change (encorafenib): 0.022
log2 fold change [3]: 0.088

TBC1D2 (UniProt Q9BYX2)
log2 fold change (rucaparib): 0.264
log2 fold change (encorafenib): 0.122

TM7SF2 (UniProt O76062)
log2 fold change (saracatinib): 0.069
log2 fold change (sotrastaurin): -0.142
log2 fold change (alvocidib): -0.048
log2 fold change [1]: -0.043
log2 fold change (defactinib): -0.006
log2 fold change [2]: 0.018
log2 fold change [3]: -0.096

SLC39A1 (UniProt Q9NY26)
log2 fold change (alvocidib): 0.072
log2 fold change [1]: -0.129

SMPD4 isoform 2 (UniProt Q9NXE4)
log2 fold change (saracatinib): 0.028
log2 fold change (alvocidib): -0.07
log2 fold change (Tubastatin A): -0.054
log2 fold change (defactinib): 0.094
log2 fold change [2]: 0.02
log2 fold change [3]: -0.19

SMARCA4 (UniProt P51532)
Chain of UniProt P51532 (P51532 whole entry, looked up): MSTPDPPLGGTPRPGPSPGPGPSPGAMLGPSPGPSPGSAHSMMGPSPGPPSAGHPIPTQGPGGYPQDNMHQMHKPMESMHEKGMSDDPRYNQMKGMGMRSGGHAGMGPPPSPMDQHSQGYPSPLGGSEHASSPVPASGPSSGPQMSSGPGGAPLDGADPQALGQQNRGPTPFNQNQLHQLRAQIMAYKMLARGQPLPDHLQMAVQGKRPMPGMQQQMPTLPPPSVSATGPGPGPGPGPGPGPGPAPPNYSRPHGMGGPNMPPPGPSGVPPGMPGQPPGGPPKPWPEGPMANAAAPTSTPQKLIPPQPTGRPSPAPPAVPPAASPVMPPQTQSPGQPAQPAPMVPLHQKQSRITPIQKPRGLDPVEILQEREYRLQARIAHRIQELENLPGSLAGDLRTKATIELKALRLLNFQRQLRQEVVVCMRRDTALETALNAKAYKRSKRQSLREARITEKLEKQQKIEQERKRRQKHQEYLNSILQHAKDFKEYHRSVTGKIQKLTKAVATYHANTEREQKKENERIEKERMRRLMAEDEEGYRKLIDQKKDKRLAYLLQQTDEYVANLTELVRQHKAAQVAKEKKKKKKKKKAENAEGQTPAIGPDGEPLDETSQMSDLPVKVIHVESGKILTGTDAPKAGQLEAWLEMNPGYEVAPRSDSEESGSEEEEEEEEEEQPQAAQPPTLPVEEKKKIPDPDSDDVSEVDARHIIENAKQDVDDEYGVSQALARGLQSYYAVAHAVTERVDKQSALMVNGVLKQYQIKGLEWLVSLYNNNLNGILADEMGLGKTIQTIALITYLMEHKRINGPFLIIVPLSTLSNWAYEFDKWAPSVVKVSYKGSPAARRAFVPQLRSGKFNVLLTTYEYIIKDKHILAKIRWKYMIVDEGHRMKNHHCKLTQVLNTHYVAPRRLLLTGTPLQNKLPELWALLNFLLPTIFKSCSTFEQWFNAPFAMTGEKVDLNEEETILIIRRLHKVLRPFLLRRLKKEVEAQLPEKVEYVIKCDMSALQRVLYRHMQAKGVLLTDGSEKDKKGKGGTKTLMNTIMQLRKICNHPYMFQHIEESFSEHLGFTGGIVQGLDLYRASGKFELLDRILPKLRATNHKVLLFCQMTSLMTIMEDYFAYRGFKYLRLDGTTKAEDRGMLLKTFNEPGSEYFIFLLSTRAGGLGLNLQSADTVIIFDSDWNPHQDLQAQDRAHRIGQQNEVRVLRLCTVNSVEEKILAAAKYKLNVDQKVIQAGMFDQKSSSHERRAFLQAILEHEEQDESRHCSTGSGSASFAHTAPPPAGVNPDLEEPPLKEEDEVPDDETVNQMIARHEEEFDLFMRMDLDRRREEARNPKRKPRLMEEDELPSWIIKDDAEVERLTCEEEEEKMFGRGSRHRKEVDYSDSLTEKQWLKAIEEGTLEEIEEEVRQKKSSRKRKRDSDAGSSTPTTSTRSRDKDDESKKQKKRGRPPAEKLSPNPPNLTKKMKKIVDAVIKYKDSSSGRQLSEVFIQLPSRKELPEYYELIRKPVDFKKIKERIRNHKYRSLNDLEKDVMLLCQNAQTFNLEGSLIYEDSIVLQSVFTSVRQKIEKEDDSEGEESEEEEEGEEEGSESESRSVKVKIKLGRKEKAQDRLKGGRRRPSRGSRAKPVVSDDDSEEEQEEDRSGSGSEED
log2 fold change (saracatinib): -0.303
log2 fold change (sotrastaurin): -0.086
log2 fold change (alvocidib): -0.068
log2 fold change [1]: -0.17
log2 fold change (defactinib): 0.134
log2 fold change (rucaparib): 0.099
log2 fold change [2]: -0.091
log2 fold change (encorafenib): 0.049
log2 fold change [3]: 0.022

TEX30 (UniProt Q5JUR7)
log2 fold change (saracatinib): -0.065
log2 fold change (alvocidib): -0.177
log2 fold change (Tubastatin A): 0.022
log2 fold change [1]: 0.015
log2 fold change (defactinib): -0.096
log2 fold change [2]: -0.026
log2 fold change [3]: 0.017

SLC9A6 isoform 3 (UniProt Q92581)
log2 fold change (saracatinib): 0.128
log2 fold change (alvocidib): -0.044
log2 fold change (Tubastatin A): 0.04
log2 fold change [1]: 0.104
log2 fold change (rucaparib): 0.165
log2 fold change [2]: -0.107
log2 fold change (encorafenib): -0.162

SYK (UniProt P43405)
log2 fold change (saracatinib): -0.151
log2 fold change (alvocidib): -0.168
log2 fold change (Tubastatin A): 0.355
log2 fold change [1]: -0.113
log2 fold change (defactinib): 0.249
log2 fold change (rucaparib): 0.258
log2 fold change [2]: 0.03
log2 fold change (encorafenib): 0.112
log2 fold change [3]: -0.012

TBK1 (UniProt Q9UHD2)
Chain of UniProt Q9UHD2 (Q9UHD2 whole entry, looked up): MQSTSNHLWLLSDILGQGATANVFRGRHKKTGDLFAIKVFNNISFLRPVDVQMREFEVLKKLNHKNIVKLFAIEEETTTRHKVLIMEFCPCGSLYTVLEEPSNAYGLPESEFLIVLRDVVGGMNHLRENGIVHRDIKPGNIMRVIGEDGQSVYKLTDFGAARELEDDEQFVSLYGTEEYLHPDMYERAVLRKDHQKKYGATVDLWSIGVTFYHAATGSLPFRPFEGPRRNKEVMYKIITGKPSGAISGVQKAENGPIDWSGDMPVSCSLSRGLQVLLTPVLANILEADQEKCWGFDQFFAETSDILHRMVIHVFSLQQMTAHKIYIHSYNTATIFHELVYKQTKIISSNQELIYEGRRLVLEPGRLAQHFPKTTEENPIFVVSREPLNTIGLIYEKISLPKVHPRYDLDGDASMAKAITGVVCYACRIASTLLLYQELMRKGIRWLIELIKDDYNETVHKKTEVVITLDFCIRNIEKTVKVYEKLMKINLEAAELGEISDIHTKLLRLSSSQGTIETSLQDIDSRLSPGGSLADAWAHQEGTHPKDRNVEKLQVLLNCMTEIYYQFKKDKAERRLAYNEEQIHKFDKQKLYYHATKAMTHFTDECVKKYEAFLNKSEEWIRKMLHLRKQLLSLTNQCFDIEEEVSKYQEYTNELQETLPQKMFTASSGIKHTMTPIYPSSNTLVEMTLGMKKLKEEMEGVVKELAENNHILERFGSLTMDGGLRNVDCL
log2 fold change (saracatinib): -0.026
log2 fold change (sotrastaurin): -0.063
log2 fold change (Tubastatin A): -0.014
log2 fold change [1]: 0.536 (active)
log2 fold change (defactinib): 0.079
log2 fold change (rucaparib): 0.106
log2 fold change [2]: -0.013
log2 fold change (encorafenib): 0.049
log2 fold change [3]: 0.001

SP2 (UniProt Q02086)
log2 fold change (saracatinib): 0.09
log2 fold change (sotrastaurin): 0.091
log2 fold change (rucaparib): 0.324
log2 fold change [2]: -0.132
log2 fold change (encorafenib): -0.025

SSBP4 (UniProt U3KPY3)
log2 fold change (defactinib): -0.189
log2 fold change [3]: -0.121

TK1 (UniProt K7ERV3)
log2 fold change (saracatinib): 0.037
log2 fold change (sotrastaurin): 0.011
log2 fold change (alvocidib): -0.009
log2 fold change (Tubastatin A): -0.013
log2 fold change (defactinib): 0
log2 fold change [2]: -0.058
log2 fold change [3]: -0.003

SPIRE1 (UniProt Q08AE8)
Chain of UniProt Q08AE8 (Q08AE8 whole entry, looked up): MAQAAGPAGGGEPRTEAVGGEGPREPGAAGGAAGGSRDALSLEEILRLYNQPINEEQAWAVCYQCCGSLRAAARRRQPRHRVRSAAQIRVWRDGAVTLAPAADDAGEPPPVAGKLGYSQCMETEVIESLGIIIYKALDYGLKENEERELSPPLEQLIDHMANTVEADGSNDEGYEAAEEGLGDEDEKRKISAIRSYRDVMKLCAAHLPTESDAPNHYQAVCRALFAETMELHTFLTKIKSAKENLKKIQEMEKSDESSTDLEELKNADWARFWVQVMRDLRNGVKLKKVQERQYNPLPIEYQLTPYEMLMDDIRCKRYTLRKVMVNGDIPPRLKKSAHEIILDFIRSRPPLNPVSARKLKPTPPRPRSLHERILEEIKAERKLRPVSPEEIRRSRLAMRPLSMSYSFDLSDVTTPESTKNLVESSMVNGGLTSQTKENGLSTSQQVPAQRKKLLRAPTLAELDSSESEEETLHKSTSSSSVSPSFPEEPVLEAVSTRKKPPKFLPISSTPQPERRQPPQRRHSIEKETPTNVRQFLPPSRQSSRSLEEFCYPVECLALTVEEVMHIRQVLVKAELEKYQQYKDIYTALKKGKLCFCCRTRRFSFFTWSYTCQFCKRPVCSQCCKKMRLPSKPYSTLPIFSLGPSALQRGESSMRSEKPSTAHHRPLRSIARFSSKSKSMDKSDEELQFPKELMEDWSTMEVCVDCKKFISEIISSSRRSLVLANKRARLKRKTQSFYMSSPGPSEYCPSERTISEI
log2 fold change (alvocidib): 0.153
log2 fold change (Tubastatin A): 0.141
log2 fold change [1]: -0.166
log2 fold change (defactinib): 0.047
log2 fold change (rucaparib): 0.035
log2 fold change (encorafenib): -0.105
log2 fold change [3]: -0.074
